For assay [1], the target named is Tyrosine-protein kinase CSK (Homo sapiens) (UniProt P41240). The conditions noted are these: at 1 µM.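 Note: each value is an averaged inhibition reading.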
Assay [2] concerns the target T1, Discoidin domain-containing receptor 2 (Homo sapiens) (UniProt Q16832).
T1 sequence (whole entry): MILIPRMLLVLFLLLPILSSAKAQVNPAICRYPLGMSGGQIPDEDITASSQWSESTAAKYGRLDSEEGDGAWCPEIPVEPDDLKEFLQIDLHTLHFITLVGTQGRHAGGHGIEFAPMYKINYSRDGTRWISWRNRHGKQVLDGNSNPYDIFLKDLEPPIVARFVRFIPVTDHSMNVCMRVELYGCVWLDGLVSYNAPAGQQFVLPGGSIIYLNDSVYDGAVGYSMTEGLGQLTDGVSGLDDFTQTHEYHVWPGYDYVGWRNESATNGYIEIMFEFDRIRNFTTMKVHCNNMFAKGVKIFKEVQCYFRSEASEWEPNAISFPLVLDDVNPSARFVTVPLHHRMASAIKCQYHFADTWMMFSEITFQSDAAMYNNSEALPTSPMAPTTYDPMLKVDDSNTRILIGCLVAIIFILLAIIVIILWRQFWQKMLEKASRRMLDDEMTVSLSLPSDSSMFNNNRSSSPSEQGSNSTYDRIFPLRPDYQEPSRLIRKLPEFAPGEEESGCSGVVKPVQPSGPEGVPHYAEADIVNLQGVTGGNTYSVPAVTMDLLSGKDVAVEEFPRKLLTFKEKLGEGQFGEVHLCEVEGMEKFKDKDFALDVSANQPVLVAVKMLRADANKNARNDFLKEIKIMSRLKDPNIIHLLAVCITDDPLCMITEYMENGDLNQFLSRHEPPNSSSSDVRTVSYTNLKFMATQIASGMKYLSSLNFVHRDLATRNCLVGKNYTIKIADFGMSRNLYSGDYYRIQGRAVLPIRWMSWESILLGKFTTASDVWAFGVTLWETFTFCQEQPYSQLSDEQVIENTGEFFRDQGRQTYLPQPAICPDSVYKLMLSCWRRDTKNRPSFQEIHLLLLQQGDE
The following applies: at 0.1 µM.

The target of assay [3] is T1, Discoidin domain-containing receptor 2 (Homo sapiens). The following applies: at 1 µM.
Assay [4] concerns the target Epidermal growth factor receptor (Homo sapiens) (UniProt P00533). The conditions noted are these: at 0.1 µM.
Assay [5] has the same target. The following applies: at 1 µM.
For assay [6], the system named is Epidermal growth factor receptor (Homo sapiens), P00533 [L858R]. The conditions noted are these: at 0.1 µM.
Assay [7] shares this test system. The following applies: at 1 µM.
Assay [8] relates to Epidermal growth factor receptor (Homo sapiens), P00533 [L861Q]. The conditions noted are these: at 0.1 µM.
For assay [9] the test system is unchanged. The conditions noted are these: at 1 µM.
Assay [10] has as its system Epidermal growth factor receptor (Homo sapiens), P00533 [T790M]. The conditions noted are these: at 0.1 µM.
Assay [11] shares this test system. The following applies: at 1 µM.
Assay [12] relates to Epidermal growth factor receptor (Homo sapiens), P00533 [L858R,T790M]. The conditions noted are these: at 0.1 µM.
For assay [13] the test system is unchanged. The conditions noted are these: at 1 µM.
Assay [14] concerns the target Ephrin type-A receptor 2 (Homo sapiens) (UniProt P29317). The conditions noted are these: at 0.1 µM.
The target is the same in assay [15]. The following applies: at 1 µM.
Assay [16] addresses T2, Ephrin type-A receptor 3 (Homo sapiens) (UniProt P29320).
T2 sequence (whole entry): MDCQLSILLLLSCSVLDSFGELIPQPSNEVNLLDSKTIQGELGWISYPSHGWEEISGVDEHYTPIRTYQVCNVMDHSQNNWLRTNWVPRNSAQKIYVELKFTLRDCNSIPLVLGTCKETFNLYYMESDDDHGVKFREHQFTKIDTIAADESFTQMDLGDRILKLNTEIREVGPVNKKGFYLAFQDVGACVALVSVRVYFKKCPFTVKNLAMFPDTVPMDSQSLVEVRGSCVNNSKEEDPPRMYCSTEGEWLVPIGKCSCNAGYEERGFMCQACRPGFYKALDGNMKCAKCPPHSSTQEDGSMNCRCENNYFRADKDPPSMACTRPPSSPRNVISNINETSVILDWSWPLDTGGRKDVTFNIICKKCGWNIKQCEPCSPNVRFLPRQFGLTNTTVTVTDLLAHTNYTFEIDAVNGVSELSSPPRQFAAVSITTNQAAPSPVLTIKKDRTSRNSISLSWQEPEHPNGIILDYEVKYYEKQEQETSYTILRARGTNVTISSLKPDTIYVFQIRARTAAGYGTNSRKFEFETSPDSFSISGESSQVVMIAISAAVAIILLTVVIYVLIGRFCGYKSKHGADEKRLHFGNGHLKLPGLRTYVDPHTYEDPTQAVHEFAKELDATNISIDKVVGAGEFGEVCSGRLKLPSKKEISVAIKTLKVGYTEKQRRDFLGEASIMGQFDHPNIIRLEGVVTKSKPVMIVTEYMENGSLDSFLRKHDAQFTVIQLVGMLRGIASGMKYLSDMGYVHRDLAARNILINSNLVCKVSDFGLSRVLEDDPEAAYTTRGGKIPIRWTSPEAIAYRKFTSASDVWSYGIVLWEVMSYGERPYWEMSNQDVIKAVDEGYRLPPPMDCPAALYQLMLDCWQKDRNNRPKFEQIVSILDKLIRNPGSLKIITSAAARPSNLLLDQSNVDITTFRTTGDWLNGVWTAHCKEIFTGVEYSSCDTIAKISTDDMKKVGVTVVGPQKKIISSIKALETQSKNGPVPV
The conditions noted are these: at 0.1 µM.

The target of assay [17] is T2, Ephrin type-A receptor 3 (Homo sapiens). The conditions noted are these: at 1 µM.
The target of assay [18] is Ephrin type-A receptor 4 (Homo sapiens) (UniProt P54764). The conditions noted are these: at 0.1 µM.
For assay [19] the target is unchanged. The conditions noted are these: at 1 µM.
Assay [20] addresses T3, Ephrin type-B receptor 2 (Homo sapiens) (UniProt P29323).
T3 sequence (whole entry): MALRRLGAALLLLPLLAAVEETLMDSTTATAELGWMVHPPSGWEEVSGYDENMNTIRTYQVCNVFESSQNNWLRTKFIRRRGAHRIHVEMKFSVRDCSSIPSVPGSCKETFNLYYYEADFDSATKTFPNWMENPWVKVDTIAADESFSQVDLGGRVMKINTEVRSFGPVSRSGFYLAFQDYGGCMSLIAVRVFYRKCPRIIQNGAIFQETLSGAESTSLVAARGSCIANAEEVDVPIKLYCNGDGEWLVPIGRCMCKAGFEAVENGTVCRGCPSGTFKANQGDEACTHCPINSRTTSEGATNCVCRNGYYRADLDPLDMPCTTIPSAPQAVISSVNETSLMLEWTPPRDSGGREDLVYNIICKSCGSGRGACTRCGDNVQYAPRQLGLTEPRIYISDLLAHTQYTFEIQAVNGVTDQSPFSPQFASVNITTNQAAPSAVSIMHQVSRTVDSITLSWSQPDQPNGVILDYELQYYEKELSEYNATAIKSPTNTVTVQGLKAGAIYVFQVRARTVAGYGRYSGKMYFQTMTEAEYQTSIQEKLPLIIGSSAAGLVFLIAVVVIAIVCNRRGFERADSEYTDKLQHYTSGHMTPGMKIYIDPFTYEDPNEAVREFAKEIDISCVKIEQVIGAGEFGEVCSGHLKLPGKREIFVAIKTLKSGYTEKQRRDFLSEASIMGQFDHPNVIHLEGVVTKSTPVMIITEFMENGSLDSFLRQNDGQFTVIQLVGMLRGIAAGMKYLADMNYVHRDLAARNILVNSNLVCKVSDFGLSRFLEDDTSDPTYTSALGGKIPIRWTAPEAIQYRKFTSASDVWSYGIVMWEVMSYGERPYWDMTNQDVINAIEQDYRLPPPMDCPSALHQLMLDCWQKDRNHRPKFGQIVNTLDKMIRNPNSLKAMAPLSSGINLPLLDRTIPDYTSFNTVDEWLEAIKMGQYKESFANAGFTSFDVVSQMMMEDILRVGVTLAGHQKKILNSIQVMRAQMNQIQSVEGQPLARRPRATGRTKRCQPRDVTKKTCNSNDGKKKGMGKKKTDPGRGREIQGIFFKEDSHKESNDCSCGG
The conditions noted are these: at 0.1 µM.

A word on the inhibition: it is the relative decrease from the control value, in per cent.

Sequence of Ephrin type-A receptor 4 (Homo sapiens) (P54764 whole entry): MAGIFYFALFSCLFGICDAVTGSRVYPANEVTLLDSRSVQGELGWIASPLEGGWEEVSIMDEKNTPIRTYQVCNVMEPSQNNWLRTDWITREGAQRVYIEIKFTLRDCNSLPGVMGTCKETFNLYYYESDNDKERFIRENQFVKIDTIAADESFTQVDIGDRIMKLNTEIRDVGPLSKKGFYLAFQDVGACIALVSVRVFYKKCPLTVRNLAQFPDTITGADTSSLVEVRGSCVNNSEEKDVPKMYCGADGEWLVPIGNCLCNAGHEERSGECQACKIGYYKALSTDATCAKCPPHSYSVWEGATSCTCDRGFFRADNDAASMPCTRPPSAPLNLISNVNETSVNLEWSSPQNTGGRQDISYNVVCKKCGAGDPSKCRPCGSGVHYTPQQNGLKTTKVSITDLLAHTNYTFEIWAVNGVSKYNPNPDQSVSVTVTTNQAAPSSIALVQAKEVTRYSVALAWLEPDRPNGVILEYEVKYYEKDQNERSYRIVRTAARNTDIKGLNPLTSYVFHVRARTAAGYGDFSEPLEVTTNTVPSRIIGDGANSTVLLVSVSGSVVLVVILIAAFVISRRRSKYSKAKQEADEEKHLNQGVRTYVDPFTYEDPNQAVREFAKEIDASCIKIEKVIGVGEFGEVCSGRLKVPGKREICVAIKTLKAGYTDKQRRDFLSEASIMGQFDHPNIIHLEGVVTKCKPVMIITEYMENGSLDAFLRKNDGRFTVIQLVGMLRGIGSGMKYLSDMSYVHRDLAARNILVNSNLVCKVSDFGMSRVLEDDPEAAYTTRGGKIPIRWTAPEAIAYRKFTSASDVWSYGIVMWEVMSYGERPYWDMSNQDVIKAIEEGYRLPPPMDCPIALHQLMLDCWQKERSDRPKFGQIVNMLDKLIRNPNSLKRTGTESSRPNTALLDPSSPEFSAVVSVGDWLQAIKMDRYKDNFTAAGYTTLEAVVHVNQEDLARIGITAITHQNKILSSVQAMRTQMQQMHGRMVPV
Sequence of Epidermal growth factor receptor (Homo sapiens), P00533 [L861Q] (P00533 whole entry L861Q): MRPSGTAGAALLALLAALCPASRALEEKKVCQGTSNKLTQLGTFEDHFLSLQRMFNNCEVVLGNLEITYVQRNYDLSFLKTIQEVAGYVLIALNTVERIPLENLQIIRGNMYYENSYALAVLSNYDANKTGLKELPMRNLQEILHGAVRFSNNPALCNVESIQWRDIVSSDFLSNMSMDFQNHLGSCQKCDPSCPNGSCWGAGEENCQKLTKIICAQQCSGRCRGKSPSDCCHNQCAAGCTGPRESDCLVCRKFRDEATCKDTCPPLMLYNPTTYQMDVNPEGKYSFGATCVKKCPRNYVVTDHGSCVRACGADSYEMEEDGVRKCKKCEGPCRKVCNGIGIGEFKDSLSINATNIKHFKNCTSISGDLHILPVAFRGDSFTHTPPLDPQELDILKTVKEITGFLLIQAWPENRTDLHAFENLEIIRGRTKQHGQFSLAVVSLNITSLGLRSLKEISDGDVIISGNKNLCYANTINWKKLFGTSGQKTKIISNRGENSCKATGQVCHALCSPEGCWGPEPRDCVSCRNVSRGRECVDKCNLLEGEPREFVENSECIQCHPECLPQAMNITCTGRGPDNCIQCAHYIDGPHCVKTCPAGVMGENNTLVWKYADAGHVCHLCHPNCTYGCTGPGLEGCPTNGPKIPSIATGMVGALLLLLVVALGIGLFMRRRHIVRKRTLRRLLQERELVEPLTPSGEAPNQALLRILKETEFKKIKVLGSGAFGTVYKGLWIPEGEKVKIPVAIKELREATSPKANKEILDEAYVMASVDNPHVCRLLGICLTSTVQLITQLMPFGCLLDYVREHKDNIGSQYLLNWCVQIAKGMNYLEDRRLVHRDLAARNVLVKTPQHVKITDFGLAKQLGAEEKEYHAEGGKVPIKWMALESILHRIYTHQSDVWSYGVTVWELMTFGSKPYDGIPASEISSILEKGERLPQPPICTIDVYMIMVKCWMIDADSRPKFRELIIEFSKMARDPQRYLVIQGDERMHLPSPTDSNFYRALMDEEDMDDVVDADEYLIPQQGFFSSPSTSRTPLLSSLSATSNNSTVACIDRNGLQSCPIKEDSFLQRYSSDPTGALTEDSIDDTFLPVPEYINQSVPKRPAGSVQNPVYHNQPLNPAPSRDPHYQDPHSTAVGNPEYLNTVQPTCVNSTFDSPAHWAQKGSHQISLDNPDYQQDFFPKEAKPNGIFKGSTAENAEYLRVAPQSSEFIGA
Sequence of Ephrin type-A receptor 2 (Homo sapiens) (P29317 whole entry): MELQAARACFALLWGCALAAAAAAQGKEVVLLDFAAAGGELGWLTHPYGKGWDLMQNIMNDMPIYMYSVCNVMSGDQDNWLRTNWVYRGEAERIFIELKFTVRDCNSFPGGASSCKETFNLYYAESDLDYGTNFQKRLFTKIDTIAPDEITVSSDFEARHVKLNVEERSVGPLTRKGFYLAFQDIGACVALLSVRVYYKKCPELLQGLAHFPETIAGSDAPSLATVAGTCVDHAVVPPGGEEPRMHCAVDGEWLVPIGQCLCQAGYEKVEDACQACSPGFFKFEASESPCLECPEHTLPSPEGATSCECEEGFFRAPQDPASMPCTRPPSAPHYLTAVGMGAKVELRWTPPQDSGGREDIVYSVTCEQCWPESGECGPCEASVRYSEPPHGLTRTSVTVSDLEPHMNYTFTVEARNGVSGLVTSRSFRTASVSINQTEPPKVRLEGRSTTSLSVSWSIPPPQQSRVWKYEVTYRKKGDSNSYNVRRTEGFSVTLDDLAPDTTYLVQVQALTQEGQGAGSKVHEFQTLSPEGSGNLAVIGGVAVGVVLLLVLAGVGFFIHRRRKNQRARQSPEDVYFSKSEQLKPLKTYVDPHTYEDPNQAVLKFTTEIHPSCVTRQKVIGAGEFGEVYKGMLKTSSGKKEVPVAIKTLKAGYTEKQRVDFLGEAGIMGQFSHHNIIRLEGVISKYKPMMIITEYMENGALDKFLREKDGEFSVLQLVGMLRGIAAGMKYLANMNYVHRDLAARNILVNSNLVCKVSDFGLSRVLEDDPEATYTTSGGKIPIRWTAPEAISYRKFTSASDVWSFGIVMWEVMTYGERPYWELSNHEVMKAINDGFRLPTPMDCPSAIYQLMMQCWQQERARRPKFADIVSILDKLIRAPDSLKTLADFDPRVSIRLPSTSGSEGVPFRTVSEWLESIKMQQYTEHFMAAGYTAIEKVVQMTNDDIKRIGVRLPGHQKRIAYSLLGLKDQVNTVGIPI
Sequence of Epidermal growth factor receptor (Homo sapiens), P00533 [L858R] (P00533 whole entry L858R): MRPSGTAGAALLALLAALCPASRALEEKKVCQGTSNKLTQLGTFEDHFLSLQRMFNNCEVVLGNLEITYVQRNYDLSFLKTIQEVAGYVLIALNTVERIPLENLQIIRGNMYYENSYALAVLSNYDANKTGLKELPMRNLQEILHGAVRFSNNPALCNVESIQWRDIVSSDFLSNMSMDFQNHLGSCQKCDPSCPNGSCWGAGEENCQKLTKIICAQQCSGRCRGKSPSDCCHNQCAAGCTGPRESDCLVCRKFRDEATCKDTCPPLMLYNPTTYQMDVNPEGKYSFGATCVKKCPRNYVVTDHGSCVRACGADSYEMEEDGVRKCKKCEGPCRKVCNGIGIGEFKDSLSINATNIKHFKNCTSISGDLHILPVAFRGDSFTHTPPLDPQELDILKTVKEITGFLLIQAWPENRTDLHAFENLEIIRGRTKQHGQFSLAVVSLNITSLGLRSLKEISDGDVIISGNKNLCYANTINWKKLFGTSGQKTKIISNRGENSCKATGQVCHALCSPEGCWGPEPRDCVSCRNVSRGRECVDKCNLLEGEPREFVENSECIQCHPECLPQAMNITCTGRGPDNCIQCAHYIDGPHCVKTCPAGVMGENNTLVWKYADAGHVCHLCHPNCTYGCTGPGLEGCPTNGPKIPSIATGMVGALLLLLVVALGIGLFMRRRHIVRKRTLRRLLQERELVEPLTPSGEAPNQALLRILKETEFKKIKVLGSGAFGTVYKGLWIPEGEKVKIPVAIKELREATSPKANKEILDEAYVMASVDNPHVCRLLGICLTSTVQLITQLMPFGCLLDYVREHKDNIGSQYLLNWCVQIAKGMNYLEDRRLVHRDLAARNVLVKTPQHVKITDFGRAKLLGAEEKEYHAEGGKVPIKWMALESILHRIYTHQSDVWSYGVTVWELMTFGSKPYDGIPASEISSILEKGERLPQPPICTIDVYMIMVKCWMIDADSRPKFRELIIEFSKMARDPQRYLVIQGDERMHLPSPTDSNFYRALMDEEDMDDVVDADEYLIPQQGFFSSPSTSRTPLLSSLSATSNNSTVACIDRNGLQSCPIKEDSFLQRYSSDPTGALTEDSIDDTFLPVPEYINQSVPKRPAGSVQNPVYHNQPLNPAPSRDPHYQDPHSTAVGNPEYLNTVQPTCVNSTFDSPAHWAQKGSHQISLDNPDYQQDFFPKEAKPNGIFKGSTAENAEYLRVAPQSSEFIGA
Sequence of Tyrosine-protein kinase CSK (Homo sapiens) (P41240 2-450 limits assumed): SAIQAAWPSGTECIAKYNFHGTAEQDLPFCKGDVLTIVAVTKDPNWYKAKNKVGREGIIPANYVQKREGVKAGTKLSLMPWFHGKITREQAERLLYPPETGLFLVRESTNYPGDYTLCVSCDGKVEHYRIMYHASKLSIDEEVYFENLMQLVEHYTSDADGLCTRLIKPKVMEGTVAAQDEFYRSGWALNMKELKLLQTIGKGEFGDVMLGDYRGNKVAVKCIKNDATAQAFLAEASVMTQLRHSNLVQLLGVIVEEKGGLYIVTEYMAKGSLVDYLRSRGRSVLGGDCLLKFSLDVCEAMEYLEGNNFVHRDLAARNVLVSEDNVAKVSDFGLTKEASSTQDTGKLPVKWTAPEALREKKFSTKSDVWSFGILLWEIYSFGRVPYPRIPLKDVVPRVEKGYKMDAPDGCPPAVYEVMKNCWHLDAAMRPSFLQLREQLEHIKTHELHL

With `COC(=O)Nc1nc2ccc(Sc3ccc(NC(=O)Nc4cc(C(F)(F)F)ccc4F)cc3)cc2[nH]1`, the inhibition in assay [1] is 7.52%; in [2] it was 56.3%; in assay [3], 83.5%; in assay [4], -0.94%; in assay [5], 2.67%; in assay [6] it was -0.44%. The inhibition in assay [7] was 2.71%; in assay [8], 2.04%; in [9], 0.54%; in assay [10], 0.63%; in assay [11], 0.47%; in assay [12], 4.21%. Moreover, the inhibition is 1.97% in assay [13]; 25.8% in assay [14]; 89.6% in assay [15]; 9.91% in [16]; 34.5% in [17]; 49.5% in [18]. The inhibition in assay [19] amounted to 81.6%; in assay [20] it was 43.4%.

For the molecule `C[C@@H](Oc1cc(-n2cnc3ccc(OC4CCN(C)CC4)cc32)sc1C(N)=O)c1ccccc1Cl`, the inhibition in assay [1] is 5.07%; in assay [2], 1.72%; in [3], 4.56%; in [4], 0.49%; in assay [5] it was 3.58%; in assay [6], 1.45%. Moreover, the inhibition in assay [7] was determined as 3.56%; in assay [8] it was 2.71%; in [9], 4.46%; in assay [10] it was 0.91%; in [11] it was 1.48%; in assay [12] it was 1.1%. For the same molecule, the inhibition in assay [13] is 6.15%; in assay [14], -2.62%; in assay [15], -3.66%; in [16] it was -0.17%; in [17] it was -0.53%; in assay [18] it was 7.06%. Further, the inhibition in [19] came to 9.83%; in assay [20], 7.8%.

In the case of `COc1ccc2cc(-c3c(-c4ccncc4)nc(-c4ccc(S(C)(=O)=O)cc4C)n3C)ccc2c1`, the inhibition is 7.9% in assay [1]; -1.21% in [2]; -5.12% in assay [3]; 0.26% in [4]; 6.12% in assay [5]; 1.94% in assay [6]. Besides, the inhibition was 10.5% in [7]; 2.4% in assay [8]; 10.6% in assay [9]; 1.37% in assay [10]; 3.3% in assay [11]; 1.66% in assay [12]. The inhibition in assay [13] is 2.57%; in assay [14], 0.22%; in assay [15], 0.86%; in assay [16] it was 4.84%; in assay [17], 3.83%; in [18], 9.07%. Besides, the inhibition stood at 17.6% in assay [19] and 4.7% in assay [20].

Consider `O=C(Nc1n[nH]c2cc(-c3cc(F)ccc3F)ccc12)C1CC1`, for which the inhibition in assay [1] was found to be 2.29%; in assay [2], 2.61%; in assay [3] it was 4.77%; in assay [4], 1.18%; in assay [5], 2.02%; in assay [6], 1.19%. Moreover, the inhibition in assay [7] is 3.64%; in [8], 2.35%; in [9] it was -0.56%; in assay [10] it was 0.87%; in [11], 1.25%; in [12], 3.1%. Also, the inhibition in assay [13] was 2.41%; in assay [14], -2.28%; in assay [15], -0.08%; in assay [16], 1.66%; in assay [17], 4.19%; in assay [18], 5.23%. For the same molecule, the inhibition in [19] worked out at 3.94%; in assay [20], 6.32%.

Take `C#Cc1cccc(Nc2ncnc3ccc(OCCCCNCCS(C)(=O)=O)cc23)c1`: the inhibition in [1] came out at 8.24%; in [2] it was 4.72%; in assay [3], 9.88%; in [4], 75.9%; in assay [5] it was 85.4%; in assay [6], 96.8%. In addition, the inhibition in assay [7] was determined as 97.7%; in assay [8], 91.7%; in [9], 97.6%; in assay [10] it was 3.8%; in assay [11], 14.6%; in assay [12], 3.12%. Moreover, the inhibition in assay [13] is 22.8%; in assay [14], -2.77%; in assay [15] it was -2.32%; in assay [16], 1.3%; in assay [17], 5.15%; in assay [18], 12.3%. Besides, the inhibition in assay [19] was found to be 15.3%; in [20], 10.3%.

With `O=C(Nc1n[nH]c2cc(-c3ccccc3)ccc12)C1CC1`, the inhibition came to 4.74% in assay [1]; 1.43% in [2]; 5.94% in [3]; 3.06% in [4]; 6.49% in [5]; 2.84% in assay [6]. The inhibition in [7] stood at 5.13%; in assay [8], 4.05%; in [9], 0.82%; in assay [10], 2.65%; in assay [11], 4.64%; in [12], 2.81%. In addition, the inhibition in assay [13] turned out to be 3.37%; in assay [14] it was 1.75%; in assay [15] it was 3.8%; in assay [16], 5.17%; in assay [17] it was 6.3%; in [18], 6.13%. The inhibition came to 18.9% in [19] and 6.68% in assay [20].

For the origin of these results see ChEMBL document CHEMBL1961873, “Compounds: GSK PKIS; Assays: Nanosyn kinase panel” (2012).
